# Screens from PubChem BioAssay.
# A selection: hits, their analogues and other compounds. The true share with any hit is near 0.74%.
# RECQ1 inh: RECQ1 (human) helicase inhibition | P46063 | Potency, µM (series often up to 57.3 µM), most hits filed as inhibitors | RECQ1 DNA unwinding, red fluorescence kinetic read | 240,000 tested, 0.54% active; further: nearly all actives have a fitted effect of over 30% in size
#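 RECQ1T1 50 nM; forked duplex (20 bp + 30-nt ss tails) 200 nM, ATP 2 mM final; pH 8.0, 2 mM MgCl2, 2.5 ug/ml poly(dI-dC); 15 min compound preincubation; discontinuous kinetic read over 2 h at RT.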
# BLM inh: inhibitors of human Bloom syndrome helicase BLM | P54132 | recombinant BLM DNA unwinding, fluorescence dequenching | Potency, µM (series often up to 56.1 µM), hits mostly inhibitors | 350,000 tested, 0.2% active | AID 2528; further: nearly all actives have a fitted effect of over 35% in size
# Tb PGK inh: T. brucei PGK inhibition; Potency, µM (series often up to 57.5 µM), usual class: inhibitors; PGK/GAPDH coupled, Kinase-Glo luminescence, 60 min; 380,000 tested, 0.043% active; P07378; further: nearly all actives have a fitted effect of over 60% in size
#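 Recombinant glycosomal PGK reaction used 1,3-bisphosphoglycerate generated in-well by GAPDH (100nM final) in 100mM TEA pH 7.6, 5mM MgCl2, 0.01% Tween-20. After 60 minutes at room temperature, ATP was read by Kinase-Glo Plus luminescence end-point.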
# APE1 inh: inhibitors of human APE1 endonuclease; recombinant APE1, TAMRA/BHQ-2 abasic DNA cleavage fluorescence; Potency, µM (series often up to 65.8 µM), actives largely listed as inhibitors; 350,000 tested, 0.35% active; AID 2517; further: nearly all actives have a fitted effect of over 55% in size
# Target sequence (P27695 whole entry, looked up): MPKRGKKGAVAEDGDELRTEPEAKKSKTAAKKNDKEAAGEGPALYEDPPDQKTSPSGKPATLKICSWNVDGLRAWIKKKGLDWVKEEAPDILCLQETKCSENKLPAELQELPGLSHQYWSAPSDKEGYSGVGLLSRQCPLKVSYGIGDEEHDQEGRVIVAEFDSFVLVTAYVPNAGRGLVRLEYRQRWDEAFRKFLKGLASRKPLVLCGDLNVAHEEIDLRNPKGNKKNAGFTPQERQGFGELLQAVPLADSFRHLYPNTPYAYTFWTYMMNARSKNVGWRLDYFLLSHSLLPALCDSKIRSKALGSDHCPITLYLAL
#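 APE1 at 0.75 nM preincubated 15 min at room temperature with compound. Reaction then started with 50 nM double-stranded THF-abasic substrate labelled with TAMRA/BHQ-2, and 525/598 nm fluorescence read kinetically. Activity taken as third-minus-first read difference, normalized to DMSO and NSC13755 controls.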
# FEN1 inh-1: blocks human flap endonuclease 1; 390,000 tested, 0.35% active; Potency, µM (doses to about 114 µM), actives largely listed as inhibitors; Recombinant FEN1 flap cleavage, fluorescence, 15 min; further: nearly all actives have a fitted effect of over 65% in size
# Target sequence (P39748 whole entry, looked up): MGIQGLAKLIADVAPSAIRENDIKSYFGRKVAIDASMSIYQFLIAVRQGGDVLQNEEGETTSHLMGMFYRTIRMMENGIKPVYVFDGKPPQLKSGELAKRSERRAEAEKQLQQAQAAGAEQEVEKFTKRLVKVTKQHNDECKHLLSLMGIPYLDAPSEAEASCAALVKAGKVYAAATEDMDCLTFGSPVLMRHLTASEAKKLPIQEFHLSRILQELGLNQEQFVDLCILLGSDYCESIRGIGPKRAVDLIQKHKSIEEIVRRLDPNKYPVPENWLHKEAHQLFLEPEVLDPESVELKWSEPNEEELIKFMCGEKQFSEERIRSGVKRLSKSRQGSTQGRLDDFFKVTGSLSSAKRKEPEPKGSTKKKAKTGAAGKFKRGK
#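 In this screen, 50 nM flap DNA substrate was added to 10 nM FEN1 pretreated with compound for 15 min at room temperature; cleavage was followed with reads at 0 and 15 min, and Hill fitting gave concentration–response parameters.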
# FEN1 inh-2: confirmation of human FEN1 inhibitors; shares compounds with FEN1 inh-1; FEN1 flap cleavage, TAMRA/BHQ2 fluorogenic DNA substrate; Potency, µM, actives largely listed as inhibitors; 880 tested, 79% active; AID 720498; further: nearly all actives have a fitted effect of over 60% in size
# Numbers stand for hits; - = inactive; ? = inconclusive; . = not tested or not shown. The call rests on the fitted dose curve; in most records, active means well fitted curve in the direction sought with a large enough effect; inconclusive means small, poorly fitted or top-dose-only effect, or another doubt; inactive means no such curve, though single readings can be large; an effect the other way counts as inactive or inconclusive.
SMILES,RECQ1 inh,BLM inh,Tb PGK inh,APE1 inh,FEN1 inh-1,FEN1 inh-2
COc1cc(/C=C2\SC(=Nc3ccccc3)NC2=O)cc(Cl)c1O,.,-,-,-,?,.
C#CCN1C(=O)S/C(=C\c2ccc(-c3ccc(C(=O)O)cc3C)o2)C1=O,.,-,?,?,?,?
O=C1CCCC2=C1C(c1ccc(Br)cc1)c1c([nH]c(=S)[nH]c1=O)N2 (stereo not given),?,-,-,-,-,.
Cc1cc2nc(N=C(N)N)nc(C)c2cc1C,-,-,.,-,18µM,67
O=C(NNC(=O)c1cccc(-n2cccc2)c1)c1ccc(F)cc1,.,.,-,-,-,.
O=C1C(=Cc2cccn2-c2ccccc2)C(=O)c2ccccc21,-,-,-,-,-,.
Nc1ccc2cc3[nH]c4cc(N)ccc4c3nc2c1,.,.,-,.,11µM,12
O=C(O)CSc1cc(NS(=O)(=O)c2ccc(Br)cc2)c2ccccc2c1O,.,?,-,-,?,67
Cc1ccc(-n2c(O)c(C=Nc3ccccc3-c3n[nH]c(=S)[nH]c3=O)c3ccccc3c2=O)cc1C,-,?,-,-,50µM,67
CCN1/C(=C/c2ccc3cc(C)ccc3[n+]2CC)Sc2cc(C)c(C)cc21,-,-,-,-,32µM,4.8
Cc1ccc2oc(=O)c(/C=C(\O)c3ccco3)nc2c1,-,-,-,-,-,.
CC(OCC(O)CN1CCN(S(=O)(=O)c2ccc(Cl)cc2)CC1)c1ccc(Cl)cc1 (stereo not given),.,.,-,.,.,.
CCN(CC)Cc1cc(Nc2c3ccccc3nc3c4ccccc4n(C)c23)cc(CN(CC)CC)c1O,.,.,-,.,28µM,19
CN(C)CCCNc1cc(N2CCN(C3CCCCC3)CC2)c2noc3c2c1C(=O)c1ccccc1-3,.,-,-,.,11µM,30
Cc1ccc(C)c(N2CCN(S(=O)(=O)c3ccc4oc(=O)c5ncn(C)c5c4c3)CC2)c1,.,-,-,.,-,.
O=C1NC(=O)/C(=C/c2ccc(-c3cc(C(=O)O)ccc3Cl)o2)S1,.,-,?,-,20µM,38
COc1ccc(NC(=O)CN2C(=O)N/C(=C\c3cccn3-c3ccc(C(=O)NC#N)cc3)C2=O)cc1,.,.,.,.,.,43
CN1CCN(c2ncnc3ccc(-c4ccc5c(c4)OCO5)cc23)CC1,-,-,.,-,.,.
COc1ccc(OC)c(CCNC(=O)Cn2nc(C)c3c(C)n(-c4ccc(C)cc4)nc3c2=O)c1,.,-,-,-,?,?
CC(=O)Nc1ccc(N2C(=O)c3ccc(S(=O)(=O)c4ccc(C(=O)O)cc4)cc3C2=O)cc1,.,-,-,-,-,.
COc1ccc(Cl)cc1NC(=O)CSc1sc2c(O)cc(=O)[nH]c2c1C#N,.,-,-,-,-,.
Cc1ccc2oc(=O)c(/C=C(\O)C(C)(C)C)nc2c1,-,-,-,-,50µM,34
COc1ccccc1-[n+]1c(C)cc(/C=C2\Sc3ccccc3N2C)cc1C,-,-,-,-,?,38
CCC(/C=C1\Sc2ccc(OC)cc2N1CC)=C\c1sc2ccc(OC)cc2[n+]1CCCS(=O)(=O)[O-],-,-,?,?,?,.
Cc1cccc(N=C2NC(=O)/C(=C/C=C/c3ccco3)S2)c1C,-,?,?,?,45µM,76
SMILES,RECQ1 inh,BLM inh,Tb PGK inh,APE1 inh,FEN1 inh-1,FEN1 inh-2
Cc1ccc(C)c(Nc2nc3c(S(=O)(=O)c4ccc(Br)cc4)nnn3c3ccsc23)c1,.,?,-,.,?,?
COc1cccc2sc(NN)nc12,-,-,-,-,-,.
COc1ccc(NC(=O)Cn2c(=O)n(-c3ccccc3)c(=O)c3c4c(sc32)CCCC4)cc1,.,-,-,.,-,.
CC(C)(C)OC(=O)C(C(=O)OC(C)(C)C)c1ccc(Cl)nn1,-,-,-,-,-,.
CCN(CC)c1ccc(NC(=O)CCCOc2cccc(C)c2)cc1,-,-,-,-,-,.
Cc1ccc(C(=O)c2coc3c2C(=O)C(=O)c2ccccc2-3)cc1,-,-,.,-,-,.
CCN1C(=O)[C@H]2[C@@H](c3ccc(-c4ccc(Cl)c(Cl)c4)cc3)N[C@@](CC(C)C)(C(=O)OC)[C@H]2C1=O,.,.,-,-,-,.
CCn1c(SC)nnc1-c1ccc(S(=O)(=O)N2CCCCC2)cc1,.,.,-,.,-,.
CCN1/C(=C/c2ccc3cc(C)ccc3[n+]2CC)Sc2ccccc21,?,-,-,-,?,19
COc1cc(/C=C2\SC(=Nc3ccc(Cl)c(C(=O)O)c3)NC2=O)c(Br)c(Br)c1O,.,-,-,?,25µM,38
c1nc(N2CCC(N3CCCC3)CC2)c2cc(-c3ccc4c(c3)OCO4)ccc2n1,.,.,.,.,.,34
COc1ccc(C(=O)N2CCN(C(=O)c3cc(OC)c(OC)c(OC)c3)CC2)cc1,-,-,-,-,-,.
CCCCC(=O)NC1(C(F)(F)F)C(=O)N(Cc2ccco2)C(C)=C1C(=O)OC (stereo not given),-,-,-,-,-,.
COc1ccc(N2CCc3c(C)nc4c(OC)cc(OC)cc4c32)cc1,-,-,-,-,40µM,38
COc1cc(/C=N/NC(=O)c2cccc(C(=O)N/N=C/c3ccc(O)c(OC)c3)n2)ccc1O,.,-,-,-,?,1.3
Cc1ccccc1/C=N/Nc1nc2ccccc2c(=O)n1O,-,-,-,-,40µM,43
O=c1[nH]c(=S)[nH]c2c1C(c1ccc(Br)cc1)c1c([nH]c(=S)[nH]c1=O)O2,.,-,?,-,18µM,2.1
Cc1cccc2nc(-c3cccc(NC(=O)c4ccc(Cl)cc4)c3)cn12,?,?,-,?,?,60
NC1CCN(c2c(F)cc3c(=O)c(C(=O)O)cn(C4CC4)c3c2Cl)C1 (stereo not given),-,-,-,-,32µM,?
O=C(NNC(=O)c1cccc2ccccc12)c1ccc(Cl)c(Cl)c1,.,.,-,.,-,.
O=C1NC(=S)S/C1=C/c1ccc(N2CCOCC2)o1,-,-,-,-,45µM,38
Cc1ccc(S(=O)(=O)N(CC(=O)N2CCCCCC2)c2ccccc2F)cc1,.,-,-,-,-,.
CCn1c(SCC(=O)Nc2nccs2)nnc1-c1ccc(S(=O)(=O)N2CCCCCC2)cc1,-,-,-,-,-,.
O=C(O)c1cccc(NC(=S)NC(NC(=O)c2ccccc2[N+](=O)[O-])C(Cl)(Cl)Cl)c1 (stereo not given),-,-,-,-,-,.
O=C(NNCc1ccc(O)cc1)c1ccccc1Cl,.,-,-,-,-,.
O=C1c2ccccc2C(=O)c2c1ccc(C(=O)N1CCCCC1)c2NCCO,-,-,-,-,-,.
CC(C)(C)OC(=O)N1CCC[C@H]1C(=O)Nc1ccc(C#N)cc1,.,-,-,-,-,.
O=C1C=CC(=O)c2c(O)c(N3CCN(CCOCCO)CC3)c(Br)c(O)c21,.,.,?,.,32µM,34
O=C(Nc1ccccc1C(=O)NC1CC1)c1ccc([N+](=O)[O-])o1,.,.,-,?,-,?
CCN1/C(=C/C=C/c2oc3ccc(-c4ccccc4)cc3[n+]2CC)Oc2ccc(-c3ccccc3)cc21,-,22µM,-,-,32µM,27
